Results published in the supplement of paper PMC6555819.

Key:
Assay in all cases: PBM binding z-score (relative to random genomic background probes); higher = stronger binding; sequences stand for … in GC…GCGATTGACAGCGTAGAATGAAGG
[1] = test system: RARb homodimer (NR concentration 270 nM)
Procedure, shortened: (§1)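 Scanned fluorescence from custom Agilent 4×180K protein-binding microarrays was regression-normalized. Binding z-scores use random background probes as reference. Ligand-free nuclear receptor dimers were incubated on the arrays for 1 h and detected with antibodies against each partner (one per run).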

[2] = test system: RARg:RXRa (NR concentration 270 nM, RXRa partner concentration 90 nM)
Procedure, shortened: as §1

[3] = test system: RARg homodimer (NR concentration 270 nM)
Procedure, shortened: as §1

[4] = test system: RXRa DBDmut IVT, anti-RXR (DBD mutation: RXRa K156A/R161A, NR concentration 90 nM)
Procedure, shortened: as §1

[5] = test system: RXRa homodimer (NR concentration 180 nM)
Procedure, shortened: as §1

[6] = test system: THRa:RXRa (NR concentration 90 nM, RXRa partner concentration 90 nM)
Procedure, shortened: as §1

[7] = test system: THRa homodimer (NR concentration 90 nM)
Procedure, shortened: as §1

[8] = test system: VDR homodimer (NR concentration 270 nM)
Procedure, shortened: as §1

Sequence	PBM binding z-score [1]	PBM binding z-score [2]	PBM binding z-score [3]	PBM binding z-score [4]	PBM binding z-score [5]	PBM binding z-score [6]	PBM binding z-score [7]	PBM binding z-score [8]
ATACCAAGGTGCTCGTGAGGTCGTTGATACTAAC	1.4	0.626	0.196	0.552	0.882	3.31	2.12	2.55
CGTCGAAGTTCAAGGTAACGTAACAGAAAGCAGC	1.95	2.79	3.25	3.69	2.21	2.07	0.792	1.74
AGAATGAGGTTATACGTAGATCACGGAAGAAAGT	0.646	1.96	1.21	2	2.38	2.11	0.348	0.934
ATCTCTAGGTAACAAGTTGAGTGAAAGAGAGGAC	0.79	0.858	0.91	-0.013	0.381	1.41	0.716	0.639
CCTAGCAGGCCAGGGTCCCTCAAGCATTTCGCTT	-0.427	-0.683	-0.827	-1.15	-0.657	-0.281	-0.649	-0.542
TGAATGAGGTTAACGATCAGGGAACGTGGCGTCG	0.791	1.96	1.19	0.898	2.81	2.52	0.403	0.222
GCTGACAGGTGAAACGCAGGTAACTCAGGGTGGC	0.252	0.825	0.362	-0.702	0.505	1.27	-0.547	-0.647
TCATATAGGTAATACAGGGGAAAGTCGGCATCTA	0.303	0.419	0.551	1.97	0.857	0.893	0.385	-0.00129
CCGACTGGGGCAACGTTACCATAACGCACAGCCA	-0.0419	0.137	0.521	-0.207	-0.126	-0.262	-0.261	-0.403
CTACCAAGGTGAACCAGGTCGTTGATTACTATTC	1.75	1.44	1.26	0.903	1.76	3.09	1.85	1.28
CGAACTAGGTCATTGACAGGACGGTGAATAGTAA	2.33	4.09	4.33	2.13	2.59	2.58	0.313	0.872
CTGACTGGGGCATAAGGTTACCATAAGCCAGCCC	1.92	1.99	1.46	-0.277	1.4	2.42	1.35	-0.328
CCGACTGGGGCATAAAGGTTACCATACCATCCGG	2.16	1.92	1.79	-0.788	1.63	1.19	-0.376	0.423
GCGAGTGGGGCATCAGCAGGTTACCATAACTTAA	0.915	1.05	0.378	-0.215	0.32	0.958	0.127	-0.291
TTACCAAGGTGGGCTGAGGTCGTTGATCCAACTC	1.04	0.249	-0.257	0.273	0.833	3.77	1.5	2.06
CCTGCTAGGTCAGGGTCAGCTAATCTACAGTATG	4.16	4.45	5.23	1.37	4.03	3.48	1.81	1.01
GCTCGGAGGATAAGGTCAGAGCTTTGTCCGTAGA	3.31	2.92	3.06	0.342	2.71	3.33	2.82	0.184
GTACCTAGGTGAATAGGTCGTTGATGAGTAGGCG	1.12	1.85	0.79	-0.37	1.24	1.08	-0.182	0.0472
ATCTCTAGGTAACCAAGTTCAGTGAATGCCGAAC	1.52	0.894	0.853	0.991	0.572	1.6	0.96	2.99

Sequence	PBM binding z-score [1]	PBM binding z-score [2]	PBM binding z-score [3]	PBM binding z-score [4]	PBM binding z-score [5]	PBM binding z-score [6]	PBM binding z-score [7]	PBM binding z-score [8]
TCGAGTAGGTTAGGGGCATTCTGAATGGCGTCGA	0.656	0.0827	0.00279	0.628	0.386	0.627	-0.0336	0.572
GGAACGAGGGCAAAGTTGATAGAATCTGTCGACG	1.19	2.18	1.77	2.54	2.06	1.39	-0.286	1.42
CCTAGTTGGTCATGAGGTCACACACCGGATATGA	4.66	5.3	4.46	2	5.17	4.72	5.35	4.1
TCTTGTAGATCAAGCAGGTGAAGAAAGCCTGAGT	-0.296	-0.262	-0.325	0.591	0.0351	-0.0555	-0.319	-0.154
GCGACTGGGGCATCAGCACGTTACCATAACTTAA	0.000503	0.0207	0.311	0.239	0.0852	-0.219	-0.089	-0.335
TCTGTTAGTTGAAGGGCAACCGACGAGTCCGTTT	1.22	0.835	0.708	1.1	0.588	0.412	0.0955	1.67
CCTGCTAGGTCATGGTCAGCTACTCTACAGTATG	3.28	3.94	4.84	1.7	2.51	2.76	1.42	0.186
TCTATTAGTTGATTATGGCAACCGAAACAGCGGA	-0.245	0.408	0.199	1.38	0.509	0.165	0.396	0.715
CCTAGTTGGTCACGGTCACACACGCTATAGGTAC	2.79	1.84	2.25	1.13	0.982	1.05	1.4	0.987
TCGAGTGGGTTACCAATGGGGCATTCAGCTTTCT	0.278	0.678	-0.504	-0.00783	0.312	-0.369	-1.25	-1.02
TCTGCTAGGTCAACGATGGTCAGCTAGTCTGCTA	3.54	3.9	4.61	0.638	2.5	3.16	0.617	-0.544
TCTTGTAGATCAATAGAGGATAAGAAAGTGCGCT	-0.566	0.208	0.365	0.919	0.16	1.5	-0.588	0.0606
CAAACTAGGTCACGACAGGTCAAAGTCGAATGAC	4.83	6.43	6.78	2.05	6.08	5.05	2.47	2.23
ATATGTAGGTAATCGGGTCATTCAGTTTGCGCAT	2.15	2.06	1.32	1.13	2.55	3.16	2.46	3.14
CGTAGTTGGTCAAGGTCACACACGCTATAGGTAC	4.23	4.34	4.9	2.14	4.06	4.05	3.89	2.45
CCTACTGGGCGAAAGGTCATTGATTCCAATGCTC	4.3	5.19	4.82	1.01	5.76	2.95	0.374	2
CGAACTAGGTCATCCAGGACAGTGTATACATTGA	3.16	3.92	4.85	2.47	3.21	3.62	2.17	2.4
ATCGAAACGTCGAAGGTGAGTATACCCACCCGAA	-0.0717	0.382	0.461	-1.07	0.361	0.0237	-0.567	-0.497
CAAACTAGGTCAAGGACAAAGTCGGTTTGTGCCA	3.2	3.97	4.91	1.39	2.52	3.58	2.25	0.988

Sequence	PBM binding z-score [1]	PBM binding z-score [2]	PBM binding z-score [3]	PBM binding z-score [4]	PBM binding z-score [5]	PBM binding z-score [6]	PBM binding z-score [7]	PBM binding z-score [8]
TCATATAGGTAAACAGGTGAAAGTGCGTAAGTTA	1.09	0.642	0.552	1.66	1.17	0.829	0.583	0.623
CCTTACGGGTCGAGGTTATAGCACGGGTGGTACG	1.42	1.78	1.16	-0.662	2.5	1.84	0.377	0.977
GGAACGAGGGCAAAGTTGATAACATCTGTCGACG	1.21	2.19	1.97	2.93	1.93	1.27	-0.123	1.42
CCCCGGAGGACAACAGGAGGTCAGAGCTGCCAGA	3.5	3.66	3.24	-0.883	2.21	2.94	1.39	1.77
CCTATTAGTTGACCATAAGGGCACCCGAAGCTCG	1.86	1.16	1.04	0.326	0.908	2.02	1.61	1.39
CGAACTAGGTCAGAACAGGACAGTGATGGATGAT	2.11	2.39	2.83	0.564	1.13	3.48	0.141	0.283
AGAACGAGGGCGCGCTGAGTTGATAGCAGAGTAG	-0.416	0.211	0.0624	0.991	0.444	0.45	-0.623	0.824
TCATATAGGTAATACAGGAGAAAGTCGGCATCTA	-0.136	0.519	0.598	1.48	0.686	0.0311	0.0486	0.233
TCGAGTAGGTTAGCCGGGGCATTCAGCCAACATA	0.49	0.0604	-0.231	0.227	0.332	1.17	-0.114	-0.000725
CGTCCAAGGTCAATGCTCGGTCAGTGAAAGCATT	4.62	6.85	6.5	3.69	5.11	3.71	2.09	2.86
ATCGAAAGGTCGTGAGGTGAGGATACAGAAAGGC	3.16	4.81	3.99	1.31	5.33	3.74	2.51	0.974
TCGAGTTGGTTACCAATGGGGCATTCAGCTTTCT	-0.231	-0.62	-0.85	0.662	-0.558	-0.69	-1.23	-0.117
CATACAGGGTCAGCGAGGCCAGAGTAGGGACGGC	3.42	4.59	4.23	1.89	4.45	3.58	1.01	2.49
GCTAGCAGGCCATTTGGGTTACTCAATGACGGGC	-0.137	-0.0989	0.178	-0.102	0.0436	0.307	-0.64	-0.276
CCGAGTAGGTTATGGGTCATTCAGGCAACGGTGA	2.66	2.52	2.15	0.565	3.06	2.29	0.87	1.42
TATTGTAGATCAGCAGGTTAAGAAAGCTGGCCAA	-0.28	-0.0508	0.00581	-1.23	0.171	0.0661	-0.952	-0.39
TCATATAGGTAAAAGGTGAAAGTCGGTGTGGTAA	2.06	2.24	1.17	1.87	2.96	1.77	0.633	0.737
CGTCCAAGGTCAATGCTAGGTCAGAGAAAGCATT	5.02	7.59	7.07	3.6	6.03	4.58	3	2.77
